Most compounds without a hit are left out; they make up all but 21% or so of the library.
Shiga toxin inh: blocks Shiga toxin action in Vero cells. Vero cells, Shiga toxin protein synthesis inhibition reporter. inhibition, % at 38.7 µM. 290,000 compounds, 9.2% hits; in the data active = inhibition mostly above about 28%, no sharp cut-off; inactive = mostly below about 43%; also: 0% is about no effect
CHX counter: counter-screen for Shiga toxin inhibitors: cycloheximide protein synthesis inhibition; 300,000 compounds, 12% hits; cell reporter, cycloheximide protein synthesis inhibition counterscreen; AID 2314; max response, %; in the data active = max response mostly above about 13%, no sharp cut-off; inactive = mostly below about 14%; also: read at 38.3 µM for the half of the compounds with a filed dose; 0% is about no effect
NS1 inh: influenza NS1 inhibition; Potency, µM (titrated, usually from 46.1 µM), for the others: top-dose activity, positive = more growth; AID 2326; 270,000 compounds, 0.4% hits; calls by dose curve; also: potency is read from the fitted curve at half-maximal effect; actives are rising curves; nearly all actives have a fitted effect of over 50% in size
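OD600 was taken as the measure of yeast growth restored by compound in an NS1-expressing S. cerevisiae strain. Cells had been washed out of glucose medium and diluted 1:100 into galactose -URA medium, pH 6.0.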
SARS PLP yeast: inhibitors of SARS-CoV papain-like protease in yeast; 330,000 compounds, 0.19% hits; AID 485353; S. cerevisiae expressing SARS-CoV PLpro, growth rescue; Potency, µM (series often up to 32.9 µM), for inactives: at the top dose activity, positive = growth rescue, usual class: activators; calls by dose curve; also: potency is read from the fitted curve at half-maximal effect; 0% is about no effect; nearly all actives have a fitted effect of over 55% in size
Pf growth 96h: inhibits malaria parasite growth, 96 h; Potency, µM (doses to about 28.7 µM), for inactives: at the top dose activity change, negative = inhibition, usual class: inhibitors; 320,000 compounds, 6.9% hits; P. falciparum luciferase reporter growth, 96 h; also: potency is read from the fitted curve at half-maximal effect; % is scaled to controls: 0 for no effect and ±100 for the full control effect
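Plates of compound plus infected erythrocytes (2% hematocrit, 0.05% parasitemia final) incubate 96 hours, 37 C, 5% CO2. Detection reagent added; reduced luminescence from the parasites' luciferase reporter flags inhibition.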
Pf growth 48h: P. falciparum growth inhibition at 48 hours (one generation). P. falciparum luciferase growth in erythrocytes, 48 h. Potency, µM (top dose mostly 28.7 µM), inactives show at the top dose activity change, negative = inhibition, actives largely listed as inhibitors. 310,000 compounds, 5.9% hits. AID 504832; also: potency is read from the fitted curve at half-maximal effect; % is scaled to controls: 0 for no effect and ±100 for the full control effect
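Luciferase-expressing parasites in RBCs, 2% Hct / 0.1% parasitemia final; RPMI 1640 + 0.5% Albumax; 37 C, 5% CO2, one generation; luminescence read-out, lower signal = inhibition.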
* marks the source's active call; other numbers are inactive results; ? = inconclusive; · = no result given; [ ] = another dose, or the depositor's remark. Unless noted, calls follow the shape of the dose curve; as a rule, active = well fitted inhibition curve with a large enough effect; inconclusive = small, poorly fitted or top-dose-only effect, or another doubt; inactive = no such curve, though single readings can be large or run the other way.

SMILES	Shiga toxin inh	CHX counter	NS1 inh	SARS PLP yeast	Pf growth 96h	Pf growth 48h
CN1CCN(CC#CCOc2ccc(Cl)cc2)CC1	·	21*	2%	2%	34%	41%
CSc1ccc(CNc2ccccn2)cc1	117*	38*	-3%	-3%	8%	97%
Cc1ccccc1NC(=O)CCNS(=O)(=O)c1ccc2c(c1)CCC(=O)N2	-2	-2	3%	-3%	?	34%
O=C(CN1C(=O)S/C(=C\c2ccc(F)cc2)C1=O)Nc1cccc(S(=O)(=O)NCc2ccco2)c1	138*	67*	?	1%	?	?
O=[N+]([O-])c1ccc2nc(-c3ccc(OC(F)F)cc3)cn2c1	73*	45*	·	0%	88%	143%
O=c1c2cnn(-c3ccccc3)c2ncn1CCc1ccccc1	49*	23*	-16%	2%	66%	81%
CCOC(=O)C1CCCN(CC(=O)NC2=Nc3ccccc3N=C(C)C2c2ccccc2)C1 (stereo not given)	-3	2	-38%	1%	?	10µM*
O=C(c1cc2ccccc2o1)N1CCN(S(=O)(=O)c2ccc(F)c(F)c2F)CC1	·	·	·	1%	10µM*	8.3µM*
COc1ccc(NC=O)c(C(=O)CCNC(C)=O)c1	-13	-2	·	·	·	·
Cc1ccc(C)c2c1cc(C)c1nnc(SCC(=O)N3CCCc4ccccc43)n12	-21	-10	3%	-2%	48%	5%
O=C(Nc1nccs1)c1cccnc1Cl	3	-2	7%	0%	3%	·
O=C(O)Cn1cc(/C=N/Nc2ccc([N+](=O)[O-])cn2)c2ccccc21	35*	28*	-2%	0%	30%	18%
COc1ccc(S(=O)(=O)N(Cc2ccccc2)c2ccccc2C(=O)N2CCOCC2)cc1	2	-3	-1%	-2%	-8%	?
Cc1nn(S(=O)(=O)c2cccc([N+](=O)[O-])c2)c(C)c1S(=O)(=O)N1CCOCC1	-6	12	-5%	5%	?	15%
COc1cccc(CN2CCC(N(CCc3ccccc3)Cc3ccccc3)CC2)c1OC	-6	-4	-5%	-9%	22%	?
Cc1csc(NC(=O)c2ccc3c(=O)n4c(nc3c2)CCCCC4)n1	63*	27*	-11%	-18%	-5%	197%
CC(OC(=O)c1cccnc1)C(=O)Nc1ccc2c(c1)OCO2 (stereo not given)	-5	-2	·	-1%	?	?
Cc1ccc(S(=O)(=O)N2CCN(CC3CC4C=CC3C4)CC2)cc1 (stereo not given)	-7	-5	10%	-2%	23%	-3%
COc1ccc([N+](=O)[O-])cc1COc1cc(C)cc2oc(=O)cc(-c3ccccc3)c12	19	-1	5%	-11%	?	?
CCc1ccc(OC(C)C(=O)Nc2ccccc2C(=O)N2CCOCC2)cc1 (stereo not given)	-2	2	14%	2%	-1%	-4%
COc1ccc(NC(C)=O)cc1S(=O)(=O)NCCc1ccccn1	·	·	·	-2%	-3%	-15%
COc1cccc2cc(/C(=N/O)c3ccccc3)oc12	33	26*	-4%	-3%	58%	72%
C/C(=N/NS(=O)(=O)c1ccc(F)cc1)c1ccc(NC(=O)c2ccc(C)o2)cc1	43	35*	0%	-10%	40%	·
Cc1ccc(Cl)cc1NC(=S)N1CCC(c2ccccc2)C1 (stereo not given)	27	26*	7%	-2%	?	12µM*
COCCNC(=O)c1c(N)n(/N=C/c2ccc(F)cc2)c2nc3ccccc3nc12	-3	-2	10%	-1%	?	-1%
SMILES	Shiga toxin inh	CHX counter	NS1 inh	SARS PLP yeast	Pf growth 96h	Pf growth 48h
CN(Cc1ccccc1)Cc1nc2c([nH]1)c(=O)n(C)c(=O)n2C	-5	-3	2%	3%	10µM*	?
O=C(Nc1ccc(Cl)cc1C(=O)NCC1CCCO1)c1ccc(Cl)cc1Cl (stereo not given)	-1	-1	-17%	-45%	-13%	8.3µM*
CCOc1ccc(NC(=O)N2CCC(C(=O)c3ccc(F)cc3)CC2)cc1	-16	-1	-7%	-6%	40%	?
COc1c2ccccc2nc2ccccc12	9	1	-110%	-14%	125%	2.1µM*
CCOc1ccc(C(=O)OC(C)CN2CCCCC2)cc1 (stereo not given)	26*	10	19%	1%	?	-4%
Cc1ccc(C)c(OCCC(=O)OCC(=O)Nc2cccc(S(=O)(=O)N3CCCC3)c2)c1	·	·	·	-7%	3%	-1%
CN(C)CCOc1ncnc2c1oc1ccccc12	2	1	-5%	5%	·	11%
CC1CN(C(=O)c2cc3ccccc3cc2O)CC(C)O1 (stereo not given)	·	·	·	3%	?	?
O=C(CSc1nc2ncc(Cl)cc2[nH]1)NCC(=O)Nc1ccc(F)c(F)c1F	0	-1	2%	0%	0%	58%
c1ccc(N2CCN(c3nnc(Cc4cccnc4)c4ccccc34)CC2)nc1	-11	-2	-10%	-6%	-10%	7.4µM*
COc1cc(Cl)c(C)cc1NC(=O)CSc1sc2c(O)cc(=O)[nH]c2c1C#N	-11	-2	14%	3%	-17%	0%
CCOCCCNc1ccc(N2C(=O)C3CCCCC3C2=O)cc1[N+](=O)[O-] (stereo not given)	32	17	·	-1%	-47%	-1%
COc1ccc(OC)c(N/C=C/C(=C(C#N)C#N)N(C)C)c1	11	-2	0%	-1%	?	?
CCOc1cccc(CN2CCN(CCCc3ccccc3)C(CCO)C2)c1O (stereo not given)	-7	2	-1%	-2%	?	?
CC1CN(CCOCCOc2ccccc2-c2ccccc2)CC(C)O1 (stereo not given)	·	-2	-14%	-4%	?	?
CCc1ccc(OCC(=O)Nc2ccc(-c3cc4ccccc4oc3=O)c(OC)c2)cc1	14	-1	23%	6%	?	?
O=C(Cc1ccc(Cl)c(Cl)c1)Nc1ccc(S(=O)(=O)Nc2ncccn2)cc1	-10	-4	-9%	0%	10%	21%
Cc1ccc(/C(N)=N/OC(=O)COc2ccccc2Cl)cc1	97	39*	-5%	-2%	58%	75%
COc1ccc(NC(=O)CSc2nc(O)cc(=O)n2-c2ccc(OC)cc2)cc1	11	12	25%	-1%	-9%	?
Cc1c(NC(=O)c2cc(-c3ccc(Cl)c(Cl)c3)on2)c(=O)n(-c2ccccc2)n1C	-6	-2	12%	3%	37%	10%
Cc1sc2ncnc(N3CCC(C(=O)Nc4ccc(S(N)(=O)=O)cc4)CC3)c2c1C	·	·	·	1%	?	?
CN1[C@@H]2CC[C@H]1CC(OC(c1ccccc1)c1ccccc1)C2 (stereo not given in full)	-4	11	-3%	·	4.8µM*	17µM*
OCCN1CCN(CCC=C2c3ccccc3Sc3ccc(Cl)cc32)CC1	·	·	·	·	4.5µM*	?

High-throughput results: PubChem BioAssay, National Center for Advancing Translational Sciences (NCATS)
